Measured values published in the supplement of paper PMC10849652.
About 7,900 targets were measured; listed, in parts, are those with a hit and a random draw of the rest. About 0.6% of all pairs of compound and target were hits.

The targets below were run with c1cn2cc(-c3ccc4cn[nH]c4c3)nc(Nc3ccc(N4CCOCC4)cc3)c2n1 [entospletinib] (assay: log2 fold change, soluble protein after heating vs DMSO (PISA); higher = thermal stabilisation; K562 cells, 10 uM, 30 min; active = over 0.2 and 3.5 SD of the protein, either way, in both replicates (recomputed)).
Procedure, shortened: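 K562 cells at 2×10^6 cells/mL were treated with 10 μM compound for 30 min. Aliquots were heated for 3 min across 48°C-58°C, pooled, and extracted in PBS with 0.5% NP-40 at 4°C; soluble protein was the supernatant after 21,000xg for 90 min. Soluble protein was quantified by TMTpro 16plex LC-MS/MS with channel sums equalised, and reported as log2 fold change in thermal stability against DMSO controls, with values from duplicates.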

Chain of UniProt O75554 (O75554 whole entry, looked up): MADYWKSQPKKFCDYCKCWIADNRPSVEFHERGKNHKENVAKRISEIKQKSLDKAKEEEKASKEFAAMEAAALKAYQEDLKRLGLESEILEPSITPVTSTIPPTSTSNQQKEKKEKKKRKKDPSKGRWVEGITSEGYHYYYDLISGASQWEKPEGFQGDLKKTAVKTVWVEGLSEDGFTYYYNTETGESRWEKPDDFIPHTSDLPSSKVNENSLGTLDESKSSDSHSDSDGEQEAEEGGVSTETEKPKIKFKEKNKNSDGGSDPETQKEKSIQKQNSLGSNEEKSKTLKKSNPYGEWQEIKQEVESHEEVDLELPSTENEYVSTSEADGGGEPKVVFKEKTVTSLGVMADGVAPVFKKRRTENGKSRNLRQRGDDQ
Chain of UniProt A6NHL2 (A6NHL2 whole entry, looked up): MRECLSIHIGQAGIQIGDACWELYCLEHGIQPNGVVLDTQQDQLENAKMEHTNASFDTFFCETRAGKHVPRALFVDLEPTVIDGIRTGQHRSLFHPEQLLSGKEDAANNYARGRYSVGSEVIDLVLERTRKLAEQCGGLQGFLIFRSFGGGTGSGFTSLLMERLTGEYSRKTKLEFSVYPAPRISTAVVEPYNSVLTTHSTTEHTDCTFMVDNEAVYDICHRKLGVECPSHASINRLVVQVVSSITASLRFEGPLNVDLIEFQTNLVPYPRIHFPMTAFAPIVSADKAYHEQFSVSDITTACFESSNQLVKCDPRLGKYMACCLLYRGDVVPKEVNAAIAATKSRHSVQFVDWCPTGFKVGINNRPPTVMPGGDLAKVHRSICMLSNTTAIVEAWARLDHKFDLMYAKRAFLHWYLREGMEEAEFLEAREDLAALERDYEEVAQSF
Chain of UniProt Q01081 (Q01081 whole entry, looked up): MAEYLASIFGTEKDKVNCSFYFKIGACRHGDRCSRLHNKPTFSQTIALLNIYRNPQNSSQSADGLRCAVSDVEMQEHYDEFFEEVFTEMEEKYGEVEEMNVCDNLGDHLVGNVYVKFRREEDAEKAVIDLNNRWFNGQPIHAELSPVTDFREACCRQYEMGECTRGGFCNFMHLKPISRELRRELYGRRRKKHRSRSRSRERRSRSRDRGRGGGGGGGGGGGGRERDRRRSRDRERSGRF
Chain of UniProt Q86TN4 (Q86TN4 whole entry, looked up): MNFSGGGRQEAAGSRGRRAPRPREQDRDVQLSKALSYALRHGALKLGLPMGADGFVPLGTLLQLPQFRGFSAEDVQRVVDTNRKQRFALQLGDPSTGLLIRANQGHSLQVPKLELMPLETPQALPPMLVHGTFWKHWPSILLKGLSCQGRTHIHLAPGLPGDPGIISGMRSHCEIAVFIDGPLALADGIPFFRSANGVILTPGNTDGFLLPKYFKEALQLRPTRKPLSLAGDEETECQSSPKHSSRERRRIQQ
Chain of UniProt Q9BZI7 (Q9BZI7 whole entry, looked up): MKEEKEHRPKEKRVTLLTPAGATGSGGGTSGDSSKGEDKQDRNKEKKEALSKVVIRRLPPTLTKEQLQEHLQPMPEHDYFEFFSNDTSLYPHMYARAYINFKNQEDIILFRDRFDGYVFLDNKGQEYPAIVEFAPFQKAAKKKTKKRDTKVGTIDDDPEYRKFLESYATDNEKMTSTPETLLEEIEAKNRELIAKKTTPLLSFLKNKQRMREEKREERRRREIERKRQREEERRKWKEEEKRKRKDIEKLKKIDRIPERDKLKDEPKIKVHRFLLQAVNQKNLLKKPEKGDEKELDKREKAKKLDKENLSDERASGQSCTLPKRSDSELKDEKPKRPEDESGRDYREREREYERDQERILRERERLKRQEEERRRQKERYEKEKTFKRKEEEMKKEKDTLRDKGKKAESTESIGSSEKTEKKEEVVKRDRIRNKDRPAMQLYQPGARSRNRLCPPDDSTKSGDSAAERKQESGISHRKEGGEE
Chain of UniProt Q15388 (Q15388 whole entry, looked up): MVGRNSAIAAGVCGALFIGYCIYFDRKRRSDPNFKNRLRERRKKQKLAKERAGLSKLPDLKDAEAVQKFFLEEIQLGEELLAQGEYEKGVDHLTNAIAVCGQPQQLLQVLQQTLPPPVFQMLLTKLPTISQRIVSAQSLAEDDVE
Chain of UniProt P11388 (P11388 whole entry, looked up): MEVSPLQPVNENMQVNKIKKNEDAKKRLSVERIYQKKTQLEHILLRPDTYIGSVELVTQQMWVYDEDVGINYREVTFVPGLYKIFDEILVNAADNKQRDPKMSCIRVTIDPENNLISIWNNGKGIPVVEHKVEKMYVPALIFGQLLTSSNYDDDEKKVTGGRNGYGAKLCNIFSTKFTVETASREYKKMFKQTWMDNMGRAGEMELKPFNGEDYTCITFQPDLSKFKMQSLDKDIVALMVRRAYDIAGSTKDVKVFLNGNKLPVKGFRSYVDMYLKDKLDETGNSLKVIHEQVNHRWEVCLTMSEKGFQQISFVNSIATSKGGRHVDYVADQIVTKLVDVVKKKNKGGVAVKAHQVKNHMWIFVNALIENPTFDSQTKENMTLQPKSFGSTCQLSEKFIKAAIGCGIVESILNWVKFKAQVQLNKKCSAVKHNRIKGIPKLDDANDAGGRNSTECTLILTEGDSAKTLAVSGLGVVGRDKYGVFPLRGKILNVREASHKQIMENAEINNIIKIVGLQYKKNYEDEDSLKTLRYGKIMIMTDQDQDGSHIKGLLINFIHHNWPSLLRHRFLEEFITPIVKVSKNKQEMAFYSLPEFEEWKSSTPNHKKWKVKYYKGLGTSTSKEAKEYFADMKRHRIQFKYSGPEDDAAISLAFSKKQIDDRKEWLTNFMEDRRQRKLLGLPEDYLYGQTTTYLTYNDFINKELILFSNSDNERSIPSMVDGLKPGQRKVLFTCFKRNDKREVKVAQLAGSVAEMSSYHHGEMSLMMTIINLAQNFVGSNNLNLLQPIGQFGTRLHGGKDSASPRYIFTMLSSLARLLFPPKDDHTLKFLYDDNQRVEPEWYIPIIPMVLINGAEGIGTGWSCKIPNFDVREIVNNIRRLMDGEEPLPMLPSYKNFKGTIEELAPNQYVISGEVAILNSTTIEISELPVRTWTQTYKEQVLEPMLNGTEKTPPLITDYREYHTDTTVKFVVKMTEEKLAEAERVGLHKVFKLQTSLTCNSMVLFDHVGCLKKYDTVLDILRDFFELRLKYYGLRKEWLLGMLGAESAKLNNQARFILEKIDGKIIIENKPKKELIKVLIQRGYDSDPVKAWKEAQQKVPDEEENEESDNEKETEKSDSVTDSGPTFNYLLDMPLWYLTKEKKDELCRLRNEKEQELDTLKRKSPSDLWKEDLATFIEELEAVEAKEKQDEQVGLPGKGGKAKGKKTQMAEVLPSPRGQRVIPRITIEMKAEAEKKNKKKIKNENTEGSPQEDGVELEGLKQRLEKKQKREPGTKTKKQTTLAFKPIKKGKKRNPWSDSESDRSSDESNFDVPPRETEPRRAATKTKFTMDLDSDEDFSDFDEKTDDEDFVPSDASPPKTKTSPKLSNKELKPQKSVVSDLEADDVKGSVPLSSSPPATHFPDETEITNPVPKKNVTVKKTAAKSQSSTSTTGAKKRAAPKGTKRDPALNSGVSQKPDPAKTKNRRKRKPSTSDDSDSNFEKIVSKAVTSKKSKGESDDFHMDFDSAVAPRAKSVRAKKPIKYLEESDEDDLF
Chain of UniProt Q13263 (Q13263 whole entry, looked up): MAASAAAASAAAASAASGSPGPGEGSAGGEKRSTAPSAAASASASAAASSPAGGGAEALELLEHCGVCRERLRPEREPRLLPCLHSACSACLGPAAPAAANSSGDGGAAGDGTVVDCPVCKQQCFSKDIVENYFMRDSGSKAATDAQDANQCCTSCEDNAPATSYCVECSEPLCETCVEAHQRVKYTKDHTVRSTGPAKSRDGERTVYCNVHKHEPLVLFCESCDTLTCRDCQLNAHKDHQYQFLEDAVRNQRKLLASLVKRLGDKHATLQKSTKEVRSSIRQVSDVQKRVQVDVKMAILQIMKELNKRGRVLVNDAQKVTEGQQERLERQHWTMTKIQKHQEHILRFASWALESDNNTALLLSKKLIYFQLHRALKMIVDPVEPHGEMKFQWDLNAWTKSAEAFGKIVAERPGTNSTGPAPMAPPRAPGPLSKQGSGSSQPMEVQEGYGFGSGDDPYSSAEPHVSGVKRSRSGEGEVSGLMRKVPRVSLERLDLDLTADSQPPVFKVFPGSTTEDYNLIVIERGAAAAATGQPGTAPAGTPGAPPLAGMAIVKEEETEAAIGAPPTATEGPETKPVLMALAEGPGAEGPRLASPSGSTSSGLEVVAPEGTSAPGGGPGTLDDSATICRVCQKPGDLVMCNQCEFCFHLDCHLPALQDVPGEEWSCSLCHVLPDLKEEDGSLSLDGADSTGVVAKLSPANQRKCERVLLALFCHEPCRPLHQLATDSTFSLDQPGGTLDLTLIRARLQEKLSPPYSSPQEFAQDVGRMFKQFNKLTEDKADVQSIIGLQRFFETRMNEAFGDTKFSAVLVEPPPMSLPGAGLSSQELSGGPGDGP
Chain of UniProt Q8N2K1 (Q8N2K1 whole entry, looked up): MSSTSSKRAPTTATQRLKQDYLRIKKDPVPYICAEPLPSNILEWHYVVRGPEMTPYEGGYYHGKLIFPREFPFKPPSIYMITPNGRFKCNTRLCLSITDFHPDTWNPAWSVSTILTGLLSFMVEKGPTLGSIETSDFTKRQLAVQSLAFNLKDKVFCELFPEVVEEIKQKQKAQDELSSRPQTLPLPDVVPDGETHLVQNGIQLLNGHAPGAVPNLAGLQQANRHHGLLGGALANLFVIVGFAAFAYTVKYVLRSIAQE
Chain of UniProt Q9BQB6 (Q9BQB6 whole entry, looked up): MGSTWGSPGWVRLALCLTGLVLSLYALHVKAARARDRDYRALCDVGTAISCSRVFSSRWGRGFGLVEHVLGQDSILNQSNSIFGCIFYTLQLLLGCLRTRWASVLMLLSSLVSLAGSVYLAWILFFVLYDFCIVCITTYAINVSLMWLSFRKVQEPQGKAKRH
Chain of UniProt Q7Z7N9 (Q7Z7N9 whole entry, looked up): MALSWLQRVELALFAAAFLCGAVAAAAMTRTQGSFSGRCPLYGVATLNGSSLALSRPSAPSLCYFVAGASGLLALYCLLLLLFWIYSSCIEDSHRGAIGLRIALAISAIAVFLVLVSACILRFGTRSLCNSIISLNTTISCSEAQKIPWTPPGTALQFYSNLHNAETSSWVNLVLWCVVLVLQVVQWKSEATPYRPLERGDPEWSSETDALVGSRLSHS

log2 fold change, inactive:
TMEM179B (UniProt Q7Z7N9) 0.098
TRPT1 isoform 4 (UniProt Q86TN4) 0.051
TYW1 (UniProt Q9NV66) 0.003
TOP2A isoform 4 (UniProt P11388) 0.119
USP34 (UniProt Q70CQ2) -0.002
WDCP (UniProt Q9H6R7) -0.024
VKORC1 (UniProt Q9BQB6) 0.006
TRAM1 (UniProt Q15629) 0.145
TRIM28 (UniProt Q13263) -0.025
UBA52 (UniProt P62987) 0.159
TOMM20 (UniProt Q15388) 0.069
WBP4 (UniProt O75554) 0.036
TUBAL3 (UniProt A6NHL2) -0.351
UBE2J2 isoform 3 (UniProt Q8N2K1) -0.028
UBR2 (UniProt Q8IWV8) 0.029
UPF3B (UniProt Q9BZI7) 0.098
U2AF1 isoform 2 (UniProt Q01081) -0.052
